From PubChem BioAssay (NCATS)
Records with an inconclusive call do not appear. The source made the active and inactive calls. Unless noted, no rule for the calls is given here.

How the values were obtained:
[1] = qHTS profiling of the MIPE4 collection as inhibitors of Plasmodium falciparum (3D7) proliferation (AID 743344);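 also: scaled between DMSO vehicle wells and 0.29 µM artemisinin as full inhibition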; details: P. falciparum 3D7 in erythrocytes, SYBR Green DNA fluorescence, 72 h; at 28.5 µM unless noted
Outline: (§1)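 Parasite DNA was quantified by SYBR Green I fluorescence (ex 485, em 535 nm) after overnight lysis in saponin/Triton buffer at room temperature. Cultures at 0.3% parasitemia and 2.5% hematocrit were first exposed to compound for 72 h at 37 C; signals were normalised to artemisinin (0.29 uM) and vehicle wells.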

[2] = qHTS profiling of the MIPE4 collection as inhibitors of Plasmodium falciparum (DD2) proliferation (AID 743345); details: P. falciparum Dd2 in erythrocytes, SYBR Green DNA, 72 h; at 28.5 µM unless noted
Outline: as §1

[3] = qHTS profiling of the MIPE4 collection as inhibitors of Plasmodium falciparum (HB3) proliferation (AID 743347);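 also: plate controls were DMSO vehicle wells for no effect and artemisinin wells for full effect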; details: P. falciparum HB3 in erythrocytes, SYBR Green DNA, 72 h; at 28.5 µM unless noted
Outline: as §1

[4] = High-throughput drug toxicity screening in the BPDCN cell line Gen2.2 (AID 1224824); details: Gen2.2 BPDCN cells; at 45.8 µM (top of the series) unless noted;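 also: cells exposed to compounds for 48 h before reading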
Outline: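 CellTiter-Glo luminescence after 48 h compound exposure of Gen2.2 cells; percent activity set with DMSO as 100% and bortezomib (9.2 uM final) as 0%. Cells seeded at 500 per well, RPMI + 10% FBS, 37 °C.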

[5] = High-throughput drug toxicity screening in the BPDCN cell line Cal-1 (AID 1224825); details: Cal-1 BPDCN cell viability, qHTS; at 45.8 µM (top of the series) unless noted
Outline: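 CellTiter-Glo luminescence after 48 h compound exposure; percent activity scaled with DMSO as 100% and bortezomib (9.2 uM final) as 0%. Cal-1 cells seeded at 500/well in RPMI, 10% FBS, no phenol red.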

[6] = qHTS profiling of the MIPE4 collection as inhibitors of Plasmodium falciparum (DD2) proliferation (Rep 2) (AID 743346); details: P. falciparum Dd2 in erythrocytes, SYBR Green DNA, 72 h; at 28.5 µM unless noted
Outline: as §1

[7] = qHTS assay for measurement of the activity of small molecule inhibitors on Zika virus induced Caspase-3 activity in human iPSC derived neural progenitor cells (hNPCs) (AID 1224857; active = well fitted curve in the direction sought with a large enough effect; an effect the other way counts as inactive or inconclusive; also: nearly all actives have a fitted effect of over 65% in size; also: potency is read from the fitted curve at half-maximal effect)
Outline: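 Quantitative HTS format: human iPSC neural progenitors, 1 h compound pretreatment, ZIKV 2 FFU/cell for 6 h at 37 C. Percent inhibition derived from luminescent caspase-3/7 signal between uninfected and infected controls.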

[8] = qHTS profiling for inhibitors of Plasmodium falciparum (HB3) proliferation (AID 743324; active = well fitted curve in the direction sought with a large enough effect; an effect the other way counts as inactive or inconclusive;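 also: 100% = DMSO vehicle wells and 0% = artemisinin-treated control wells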); details: Plasmodium falciparum HB3 blood-stage proliferation; at 28.7 µM (top of the series)
Outline: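 SYBR Green fluorescence (485 ex/535 em) of lysed cultures, incubated overnight at room temperature in the dark, quantifies parasite DNA. Infected erythrocytes at 0.3% parasitemia and 2.5% hematocrit were exposed 72 h; values normalized to DMSO and 0.29 uM artemisinin controls.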

For `Cc1ccccc1C(C(=O)NC1CCCCC1)N(C(=O)Cn1ccnc1C)c1cccc(F)c1` (configuration not stated), the parasite growth, % of DMSO control [1] was 103%, the parasite growth remaining, % of DMSO control (lower = more inhibition) [2] was 36.3% and the growth, % of control [3] was 271%. It also gave a cell viability, % of control (lower = more cytotoxic) [4] of 125% and a viability (% of control) [5] of 107%.
`CO[C@H]1C[C@@H]2CC[C@@H](C)[C@@](O)(O2)C(=O)C(=O)N2CCCC[C@@H]2C(=O)O[C@H]([C@@H](C)C[C@@H]2CC[C@H](O)[C@H](OC)C2)CC(=O)[C@H](C)C=C(C)[C@@H](O)[C@@H](OC)C(=O)[C@H](C)C[C@H](C)C=CC=CC=C1C` gave a parasite growth, % of DMSO control [1] of 5.33%, a parasite growth remaining, % of DMSO control (lower = more inhibition) [2] of 9.31% and a parasite growth, % of control (lower = inhibition) [6] of 7.75%. The growth, % of control [3] was 6.63%, the cell viability, % of control (lower = more cytotoxic) [4] was 5.13% and the Potency [7] was “inactive”.
In the case of `O=C(CCc1ccc(O)cc1)c1c(O)cc(O)cc1O[C@@H]1O[C@H](CO)[C@H](O)[C@H](O)[C@H]1O`, the parasite growth, % of DMSO control [1] is reported as 272%, the parasite growth remaining, % of DMSO control (lower = more inhibition) [2] is reported as 79.6% and the parasite growth, % of control (lower = inhibition) [6] is reported as 57.9%. It also gave a growth, % of control [3] of 54% and a cell viability, % of control (lower = more cytotoxic) [4] of 238%.
With `O=C(NOCC(O)CO)c1cc(Br)c(F)c(F)c1Nc1ccc(I)cc1F` (configuration not stated) the parasite growth, % of DMSO control [1] was 89.4%, the parasite growth remaining, % of DMSO control (lower = more inhibition) [2] was 87.4% and the growth, % of control [3] was 77.4%. For the same compound, the cell viability, % of control (lower = more cytotoxic) [4] was 1.76% and the Potency [7] was “inactive”.
For `CO[C@H]1C(=O)[C@]2(C)[C@@H](OC)C[C@H]3OC[C@@]3(OC(C)=O)[C@H]2[C@H](OC(=O)c2ccccc2)[C@]2(O)C[C@H](OC(=O)[C@H](O)[C@@H](NC(=O)OC(C)(C)C)c3ccccc3)C(C)=C1C2(C)C`, the parasite growth, % of DMSO control [1] was 4.99%, the parasite growth remaining, % of DMSO control (lower = more inhibition) [2] was 13.7% and the growth, % of control [3] was 3.01%. For the same compound, the cell viability, % of control (lower = more cytotoxic) [4] was 28.9% and the viability (% of control) [5] was 13%.
Compound `CCc1ccc(C=C2SC(=S)NC2=O)cc1` has a parasite growth, % of DMSO control [1] of 77.1%, a parasite growth remaining, % of DMSO control (lower = more inhibition) [2] of 93.8% and a parasite growth, % of control (lower = inhibition) [6] of 115%. For the same compound, the growth, % of control [3] was 87.9%, the cell viability, % of control (lower = more cytotoxic) [4] was 159% and the Potency [7] was 20.9 µM (active).
For `COc1ccc(-c2oc3c(CC=C(C)C)c(OC4O[C@H](CO)[C@@H](O)[C@H](O)[C@@H]4O)cc(O)c3c(=O)c2OC2O[C@@H](C)[C@H](O)[C@@H](O)[C@@H]2O)cc1` (some centres not stated), the parasite growth, % of DMSO control [1] was 8.49%, the parasite growth remaining, % of DMSO control (lower = more inhibition) [2] was 5.99% and the parasite growth, % of control (lower = inhibition) [6] was 36.2%. For the same compound, the growth, % of control [3] was 11.3%, the cell viability, % of control (lower = more cytotoxic) [4] was 68.1% and the Potency [7] was “inactive”.
Compound `NC(=O)NN=Cc1ccc([N+](=O)[O-])o1` has a parasite growth, % of DMSO control [1] of 13.6%, a parasite growth remaining, % of DMSO control (lower = more inhibition) [2] of 48.9% and a parasite growth, % of control (lower = inhibition) [6] of 14.3%. For the same compound, the growth, % of control [3] was 13.3%, the cell viability, % of control (lower = more cytotoxic) [4] was 172% and the Potency [7] was “inactive”.
Compound `C=C1C(=O)OC(CCCCCCCC)C1C(=O)O` (configuration not stated) has a parasite growth, % of DMSO control [1] of 50.6%, a parasite growth remaining, % of DMSO control (lower = more inhibition) [2] of 76.2% and a parasite growth, % of control (lower = inhibition) [6] of 62.9%. The growth, % of control [3] was 61.5%, the cell viability, % of control (lower = more cytotoxic) [4] was 15.6% and the Potency [7] was “inactive”.
With `Cc1ccc(Nc2cc(-c3cccc(N4C(=O)c5ccccc5C4=O)c3)ncn2)cc1NS(C)(=O)=O` the parasite growth, % of DMSO control [1] was 76.1%, the parasite growth remaining, % of DMSO control (lower = more inhibition) [2] was 83.3% and the parasite growth, % of control (lower = inhibition) [6] was 76.5%. The growth, % of control [3] was 97.4%, the cell viability, % of control (lower = more cytotoxic) [4] was 52.3% and the Potency [7] was “inactive”.
In the case of `CS(=O)c1ccc(-c2nc(-c3ccc(F)cc3)c(-c3ccncc3)[nH]2)cc1` (configuration not stated), the remaining proliferation (% of control), lower = more inhibition [8] is reported as 20.3%, the parasite growth, % of DMSO control [1] is reported as 19.5% [at 57.5 µM] and the parasite growth remaining, % of DMSO control (lower = more inhibition) [2] is reported as 26.4% [at 57.5 µM]. The growth, % of control [3] was 7.77% [at 57.5 µM], the cell viability, % of control (lower = more cytotoxic) [4] was 41.2% [at 92.2 µM] and the Potency [7] was “inactive”.
